# Laboratory results: PubChem BioAssay AID1878 (Sanford-Burnham Center for Chemical Genomics, 2009)
# In all, about 1,000 compounds went through this assay and about 200 (20%) were called active. Cut-off read from the data, not from the text of the source: active = inhibition above about 55%; inactive = the rest. Only a sample is shown. Potency and affinity values are given separately.
# Molecular target: Dual specificity protein phosphatase 3 (Homo sapiens) (UniProt P51452)
# Test: VHR1 phosphatase inhibitors, biochemical (AID 1878)
# Conditions: recombinant VHR phosphatase, fluorogenic substrate; at 13.3 µM; stronger effect = higher value
# Chain of Dual specificity protein phosphatase 3 (Homo sapiens) (P51452 whole entry, looked up): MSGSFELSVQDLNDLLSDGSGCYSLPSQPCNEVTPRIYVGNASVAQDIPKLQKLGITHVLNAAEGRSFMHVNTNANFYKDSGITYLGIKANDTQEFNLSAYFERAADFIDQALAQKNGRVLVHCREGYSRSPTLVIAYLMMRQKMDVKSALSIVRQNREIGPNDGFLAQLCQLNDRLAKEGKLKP
row,SMILES,inhibition
1,O=c1[nH]c(NCCO)nnc1Cc1ccccc1,-18.8% (inactive)
2,Cc1cc(C)cc(N2CC(O)=C(c3nc4ccccc4c(=O)[nH]3)C2=N)c1,60.5% (active)
3,COc1cc(NC(=O)c2noc(C)c2[N+](=O)[O-])c(OC)cc1Cl,-2.3% (inactive)
4,CCOc1cc(/C=C(/C#N)C(=O)Nc2ccc(OC)cc2)ccc1OCc1ccc(C(=O)O)cc1,90.9% (active)
5,Nc1cc(=O)[nH]c(SCC(=O)Nc2ccc(Oc3ccccc3)cc2)n1,-5% (inactive)
6,COc1ccc2c(c1)cc1c(=O)n(CC(=O)NC(C)CCc3ccccc3)nc(C)n12 (stereo not given),-4% (inactive)
7,COc1nc(Nc2nc3ccccc3c(=O)[nH]2)nc2ccc(C)cc12,89.8% (active)
8,O=S(=O)(Nc1ccc(Cl)cc1)c1ccc(N2CCOCC2)c(NC(=S)NCCN2CCOCC2)c1,57.1% (active)
9,CCOc1cc2[nH]c(=S)n(Cc3ccc(C(=O)NCCN(CC)CC)cc3)c(=O)c2cc1OCC,-9.2% (inactive)
10,Cc1ccc(CSc2nnc(-c3ccco3)n2N)cc1,3.5% (inactive)
11,COc1ccc(/C=N/NC(=O)c2[nH]c3ccc(C)cc3c2-c2ccccc2)c(C(=O)O)c1OC,6.7% (inactive)
12,O=C(CCNC(=O)N1CC(=O)Nc2ccccc21)Nc1cccc(Cl)c1,2% (inactive)
13,CN(C)N1C(N)=C(C#N)C(c2cccc(Cl)c2)C2=C1CCCC2=O (stereo not given),0.6% (inactive)
14,Cc1ccccc1OCCCN1CCOCC1,2% (inactive)
15,CC(C)(C)c1cc(=O)n2[nH]c(N)nc2n1,-15.2% (inactive)
16,Cc1nn(CC(=O)NCCCN2CCCCC2C)c(=O)c2cccn12 (stereo not given),-5.4% (inactive)
17,O=C(NCc1ccccc1Cl)C1CCC(CNc2nc(=S)[nH]c3ccccc23)CC1 (stereo not given),-7% (inactive)
18,NS(=O)(=O)c1ccc(NC(=S)NC2CCCCCC2)cc1,56.7% (active)
19,CCN(CC)CCCNC(=O)c1oc2ccc3c(c2c1C)C(O)CC(C)(C)O3 (stereo not given),-1.6% (inactive)
20,CCOC(=O)C1(Cc2cccc(Cl)c2)CCCN(C(=O)c2cc(CC)on2)C1 (stereo not given),-6.6% (inactive)
21,CC(=O)Nc1nc(C)c(-c2nc3ccc([N+](=O)[O-])cc3[nH]2)s1,1% (inactive)
22,COc1ccc(O)c(CN2CCN(CCCc3ccccc3)C(CCO)C2)c1 (stereo not given),-8% (inactive)
23,CC1CCN(CCNC(=O)C2CCCN(c3ncnc4c3nc3n4CCCCC3)C2)CC1 (stereo not given),7.1% (inactive)

row,SMILES,inhibition
1,COc1cc(C(=O)NCCC(=O)NCc2c(F)cc(F)cc2F)cc(OC)c1OC,21.2% (inactive)
2,CCOc1ccccc1NC(=O)C1CCN(C(=O)c2cccs2)CC1,-20.3% (inactive)
3,C=CCNC(=O)N1c2ccccc2Sc2ccccc21,26.2% (inactive)
4,CN(C)c1ccc(NC(=O)CN2C3CCCC2CC(NC(=O)c2ccccc2)C3)cc1 (stereo not given),-12.8% (inactive)
5,COc1cc(C(=O)NCC2(c3ccccc3)CCCC2)ccc1OC(C)C,-7.1% (inactive)
6,COc1cc(CCC(=O)NCc2ccc3c(c2)OCO3)cc(OC)c1OC,0.3% (inactive)
7,CCN1CCN(C(=O)c2cc3ccc(OC)cc3[nH]2)CC1,10.9% (inactive)
8,COc1cccc2[nH]c3c(=O)[nH]cnc3c12,-1.7% (inactive)
9,CCC1CCCCN1CCCNC(=O)CNC(=O)c1nn(-c2ccc(OC)c(Cl)c2)c(=O)c2ccccc12 (stereo not given),-5.3% (inactive)
10,CCOc1ccccc1C(=O)NC1CC2CCCC(C1)N2Cc1ccc(C)cc1 (stereo not given),9.8% (inactive)
11,COC(=O)c1ccccc1NC(=O)c1cc2ccccc2o1,12.8% (inactive)
12,Cc1cc(C)c(S(=O)(=O)NCC2CCC(C(=O)NCCCN3CCC(C)CC3)CC2)c(C)c1 (stereo not given),-3.9% (inactive)
13,CN1CCN(Cc2nc3ccccc3n2C)CC1CCO (stereo not given),-0.8% (inactive)
14,CC1CCCCN1CCCNC(=O)C1CCN(c2nnc(-n3cccc3)s2)CC1 (stereo not given),-30.3% (inactive)
15,COc1ccc(Cl)cc1-n1c(=S)sc2c(=O)n(-c3ccc(F)cc3)c(SCC(=O)O)nc21,-3.3% (inactive)
16,CC1=C(C(=O)OCc2ccccc2)C(c2ccc([N+](=O)[O-])cc2)NC(=O)N1C (stereo not given),2.8% (inactive)
17,COc1cccc(-c2nc(CS(=O)(=O)CC(=O)NCCCN3CC(C)CC(C)C3)c(C)o2)c1 (stereo not given),-0.7% (inactive)
18,O=c1[nH]c(=O)c2nc3c4ccccc4c4ccccc4c3nc2[nH]1,80.4% (active)
19,Cc1ccc(S(=O)(=O)N(C)C)cc1NC(=O)COC(=O)/C=C/c1cnc2ccccc2n1,10.1% (inactive)
20,COc1c(C(=O)Nc2ccc3[nH]c(=O)[nH]c3c2)cc2ccccc2c1Br,13.6% (inactive)
21,CCN(CC)c1ccc(NC(=O)CCNS(=O)(=O)c2ccc3c(c2)CCC(=O)N3)c(C)c1,-13.1% (inactive)
22,Cc1ccc(S(=O)(=O)N(C)C)cc1NC(=S)N(C)C1CCN(C)CC1,-3.6% (inactive)
23,CCOc1c(Br)cc(C(=O)N2CCCN(C)CC2)cc1OC,2.9% (inactive)

row,SMILES,inhibition
1,O=C(N/N=C/c1cc(Br)cc([N+](=O)[O-])c1O)c1ccc(NC(=O)c2ccc(F)cc2)cc1,95.6% (active)
2,Nc1ccc2c(c1Cl)C(=O)c1ccc(N)c(Cl)c1C2=O,99.8% (active)
3,COc1ccccc1N1CCN(C2CCCN(C(=O)CCc3cnccn3)C2)CC1 (stereo not given),-1.8% (inactive)
4,COC(=O)c1cc(S(=O)(=O)N2CCCCC2)c[nH]1,4.2% (inactive)
5,COc1ccc(NC2CCCN(C(=O)CCN3CCOCC3)C2)cc1 (stereo not given),2.8% (inactive)
6,CC1(c2ccc3ccccc3c2)NC(=O)NC1=O (stereo not given),-8.8% (inactive)
7,Cc1cccc(C(=O)NCCCn2ccnc2)c1C,-6.9% (inactive)
8,CCCCCc1nnc(NC(=O)Cc2ccc([N+](=O)[O-])cc2)s1,4.4% (inactive)
9,Cc1ccc2nc(NC(=O)C3CC3C)sc2c1 (stereo not given),-7.4% (inactive)
10,O=C(O)CCCN1C(=O)c2ccccc2Sc2ncccc21,2.1% (inactive)
11,CCOCCCNC(=O)c1cn(C)c2ccc(S(=O)(=O)N3CCCCC3)cc2c1=O,12.7% (inactive)
12,CC(C)Cn1c(=O)c2ccccc2n2c(CCC(=O)NC3CCN(Cc4ccccc4)CC3)nnc12,17.9% (inactive)
13,CSc1ncc(C(=O)Nc2ccccc2Cl)c(C)n1,-1.1% (inactive)
14,O=C1CN(C(=O)c2ccccc2)C(c2ccccc2)c2cc(F)ccc2N1 (stereo not given),-4.4% (inactive)
15,CN(C)c1ccc(C(=S)N2CCN(Cc3ccccc3)CC2)cc1,56.8% (active)
16,COc1ccc(C(=O)N(C)CCCC2CCCC2)cc1OC1CCN(C(C)C)CC1,-11.7% (inactive)
17,CCC1CCCCN1CCCNC(=O)Cn1ncn2nc(-c3ccc(OC)cc3)cc2c1=O (stereo not given),-4% (inactive)
18,CC(C)(C)NC(=O)N1CCN(c2ncccc2C(F)(F)F)CC1,-1.3% (inactive)
19,O=C(COc1ccccc1Cl)N1CCCCCCC1,-0.6% (inactive)
20,CCN(CC)CCCNC(=O)c1ccc(C)c(NC(=O)C2=C(C)OCCS2)c1,5.7% (inactive)
21,OC(CN1CCC(Cc2ccccc2)CC1)c1ccccc1 (stereo not given),3.5% (inactive)
22,Cc1ccc(N=C2C(=O)Nc3c(C)cccc32)cc1,-18.2% (inactive)
23,NC(=O)c1ccc(NC(=O)CS(=O)(=O)c2cn(CC(=O)N3CCCCC3)c3ccccc23)cc1,-15.1% (inactive)

row,SMILES,inhibition
1,Cc1ccc(NC(=S)c2ccc3ccccc3n2)c(C)c1,5.5% (inactive)
2,COc1ccc(NC(=S)NCCCN2CCCC2=O)c(OC)c1,47.4% (inactive)
3,O=C(Nc1ccc2nc3n(c(=O)c2c1)CCCC3)c1ccccc1F,-11.4% (inactive)
4,CC1Cc2cc(-c3csc(N)n3)ccc2O1 (stereo not given),7.6% (inactive)
5,CC(C)C(=O)N1CCC(n2nccc2NC(=O)CCc2ccccc2)CC1,-2.1% (inactive)
6,O=C(NC(=O)c1ccccc1)Nc1ccccc1,2.5% (inactive)
7,Cc1ccc(C(=O)Nc2ccccc2N2CCCC2)cc1,21% (inactive)
8,CCOC(=O)C1(CCc2ccccc2)CCN(CC(O)CO)CC1 (stereo not given),-10.8% (inactive)
9,O=C(NC1CCCCC1)c1cc(-c2ccccc2Cl)on1,3.4% (inactive)
10,COc1ccc(CCNC(=O)CCNC(=O)N2CC(=O)Nc3ccccc32)cc1,13.9% (inactive)
11,CC1CCCN(CCCNC(=O)C2CCN(S(=O)(=O)N3CCC4(CC3)OCCO4)CC2)C1 (stereo not given),2.1% (inactive)
12,COc1ccc(CCC(=O)NNC(=O)Nc2ccc(OC)c(OC)c2)cc1,1.3% (inactive)
13,Cc1c(Cl)cccc1NC(=O)c1cccc(OC(F)F)c1,29.2% (inactive)
14,O=C(Nc1ccc(C(=O)N2CCN(c3ccc(F)cc3)CC2)cc1)C1=CSCCO1,4.8% (inactive)
15,COc1ccc(NC(=O)c2cn(CCC#N)nc2-c2ccc(OC)c(OC)c2)cc1,-8.4% (inactive)
16,C/C(=N\NC(=O)C(=O)Nc1ccc(C)c(Cl)c1)c1ccncc1,91.6% (active)
17,O=[N+]([O-])CC(c1ccc(F)cc1)c1c[nH]c2ccccc12 (stereo not given),-0.1% (inactive)
18,Brc1ccc(C2=Nc3ccccc3C(c3ccncc3)=NN2)cc1,82.1% (active)
19,Cc1nc(C(C)NC(=O)c2ccc(OC3CCN(Cc4ccccn4)CC3)cc2)c(C)s1 (stereo not given),-8.5% (inactive)
20,CC(C)c1cc(N=NC(N)=O)cc(C(C)C)c1O,0.5% (inactive)
21,CCc1ccc(/C=C2/SC(=S)N(CCC(=O)Nc3ccc(C(=O)O)cc3)C2=O)cc1,87.1% (active)
